# Sampled rows, rich in hits. Any-hit rate of the full collection: about 12%.
# G9a block: inhibitors of human histone lysine methyltransferase G9a | Potency, µM (series often up to 102 µM), most hits filed as inhibitors | G9a H3K9 monomethylation, AlphaScreen, 2 h | 8.8% of 350,000 active; further: nearly all actives have a fitted effect of over 75% in size
# Target sequence (Q96KQ7 913-1193 limits assumed): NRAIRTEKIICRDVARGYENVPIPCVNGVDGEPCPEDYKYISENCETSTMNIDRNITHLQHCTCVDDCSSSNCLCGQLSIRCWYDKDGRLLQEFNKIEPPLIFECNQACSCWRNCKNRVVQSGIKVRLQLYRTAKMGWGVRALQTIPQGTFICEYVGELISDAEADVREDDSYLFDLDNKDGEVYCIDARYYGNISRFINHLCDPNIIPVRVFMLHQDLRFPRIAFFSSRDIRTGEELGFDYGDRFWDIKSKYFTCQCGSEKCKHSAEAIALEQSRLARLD
#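 Quantitative HTS format: methyltransferase activity on a biotin-tagged H3K9 peptide is measured by AlphaScreen, using a rabbit anti-monomethyl-H3K9 antibody with streptavidin donor and anti-IgG acceptor beads. Final levels are 20 nM enzyme, 500 nM peptide, 20 uM SAM; 2 h RT.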
# JMJD2A Tudor inh: blocks the human JMJD2A Tudor domain; AlphaScreen JMJD2A-Tudor / H3K4me3 peptide binding; AID 504339; Potency, µM (highest dose often 114 µM), usual class: inhibitors; O75164; 4.4% of 390,000 active; further: nearly all actives have a fitted effect of over 50% in size
# HP1b binding inh: blocks HP1-beta chromodomain binding to methylated histone tails; AlphaScreen HP1-beta / biotin-H3K9me3 peptide binding; Potency, µM (highest dose often 114 µM), most hits filed as inhibitors; 0.56% of 390,000 active; AID 540317; P83916; further: nearly all actives have a fitted effect of over 70% in size
# Target sequence (P83916 whole entry, looked up): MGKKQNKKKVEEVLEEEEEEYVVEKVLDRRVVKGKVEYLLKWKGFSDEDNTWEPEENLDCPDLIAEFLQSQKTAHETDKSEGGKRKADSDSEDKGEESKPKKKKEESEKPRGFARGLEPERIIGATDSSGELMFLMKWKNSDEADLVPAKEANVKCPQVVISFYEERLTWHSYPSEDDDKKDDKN
#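 HP1-beta protein (50 nM final) preincubated 30 min at room temperature with biotinylated H3(1-18)K9me3 peptide (50 nM) in PBS pH 7.4, 0.01% Tween-20, then compound added for 30 min. AlphaScreen streptavidin donor/nickel chelate acceptor beads (10 ug/mL final), 30 min dark, luminescence read.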
# BAZ2B inh: blocks human BAZ2B | Potency, µM (top dose mostly 114 µM), actives largely listed as inhibitors | 4.4% of 360,000 active | AlphaScreen BAZ2B-H3K14Ac peptide displacement | Q9UIF8; further: nearly all actives have a fitted effect of over 60% in size
#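 Compounds, titrated to a top concentration of 110 uM, were incubated 30 min at room temperature with preformed BAZ2B/acetyl-K14 H3 peptide complex (50 nM each). Proximity signal was measured by AlphaScreen after 20 min with beads.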
# L3MBTL1 inh: inhibitors of human L3MBTL1 | AlphaScreen L3MBTL1–H3K9me1 peptide binding | Potency, µM (series often up to 57.1 µM), hits mostly inhibitors | 0.66% of 230,000 active | AID 485360; further: nearly all actives have a fitted effect of over 60% in size
#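 L3MBTL1 50 nM + b-AHA-H3(1-15)K9me1 75 nM, 30 min RT; compound added, 30 min RT; streptavidin donor/Ni-chelate acceptor beads 10 ug/mL each final, 30 min RT dark; AlphaScreen read.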
# Sfp PPTase inh: inhibitors of Bacillus subtilis Sfp phosphopantetheinyl transferase. AID 1490. 3.5% of 310,000 active. Potency, µM, most hits filed as inhibitors. Biochemical Sfp PPTase activity, qHTS;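 further: the enzyme is Sfp with the accession as filed and its product quenches rhodamine fluorescence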
#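 Reaction rates are the 30-min fluorescence difference (ex 525, em 598 nm) in wells containing 15 nM Sfp, 5 uM rhodamine-CoA and 12.5 uM BHQ-2-YbbR at pH 7.6 with 10 mM MgCl2.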
# Numbers stand for hits; . = inactive; ? = inconclusive; / = not tested or not shown; [ ] = another dose, or the depositor's remark. The call rests on the fitted dose curve; in most records, active means well fitted curve in the direction sought with a large enough effect; inconclusive means small, poorly fitted or top-dose-only effect, or another doubt; inactive means no such curve, though single readings can be large; an effect the other way counts as inactive or inconclusive.
SMILES,G9a block,JMJD2A Tudor inh,HP1b binding inh,BAZ2B inh,L3MBTL1 inh,Sfp PPTase inh
CC(C)(C)c1cc(-c2csc(Nc3ccccc3)[n+]2Cc2ccc(C(=O)O)cc2)cc(C(C)(C)C)c1O,39.8µM,39.8µM,44.7µM,39.8µM,.,.
Oc1ccccc1C=NNC(=S)NN=Cc1ccccc1O,/,20µM,.,/,/,/
c1ccc2oc(C3=NCCN3)cc2c1,/,/,/,/,/,.
CCOC(=O)C1=C(O)c2ccccc2C(=O)/C1=C\c1ccc(CC)cc1,5.62µM,22.4µM,.,20µM,?,2µM
Cn1c2c(c(=O)[nH]c1=O)C(c1ccc(O)cc1)C1=C(N2)c2ccccc2C1=O (centres undefined),35µM,50µM,35µM,.,/,.
COc1cc(C2c3c(-c4ccccc4O)n[nH]c3C(=O)N2Cc2ccco2)ccc1OCC(C)C (centres undefined),.,?,.,?,/,/
Cc1cccc(NS(=O)(=O)c2ccc3c(c2)[C@H]2C=CC[C@H]2[C@@H](c2ccc(F)cc2)N3)c1,12.6µM,?,?,.,/,/
CCCN1CCC(=O)N(CCO)CC1,45µM,.,.,.,.,.
Cc1ccc(NCc2n[nH]c(=S)n2-c2ccccc2)c(C)c1,4µM,56µM,.,?,/,.
O=C(c1cccc(F)c1)N1CCN(CC2CC3C=CC2C3)CC1 (centres undefined),10µM,5.62µM,?,50.1µM,.,.
Cc1cc(C)c2c(NC(=O)c3ccccc3Cl)c(C(=O)NCc3ccc(Cl)cc3)sc2n1,.,.,.,?,/,/
CCc1c(C)nc(SCc2nc(-c3ccccc3C)no2)[nH]c1=O,.,.,.,.,/,/
O=C(CSc1nc2ccccc2c(=O)n1-c1ccccc1)N1CCC1,.,.,.,.,.,.
N#Cc1ccc(CN2CCCC3(CCN(C(=O)c4csnn4)CC3)C2)cc1,.[12.7 µM],/,/,/,/,.
CCN(CC)C(=O)C1CCCN(Cc2ccccc2C(F)(F)F)C1 (centres undefined),?,4.5µM,?,79µM,.,.
O=C(O)CCCN(Cc1cccc(Br)c1)S(=O)(=O)c1ccc(Br)cc1,.,.,.,.,/,79.4µM
CCOC(=O)N1CCC(NC(=O)c2cnn3c2NC(c2ccco2)CC3C(F)(F)F)CC1 (centres undefined),?,.,.,.,/,56µM
COc1cccc(C2c3c(ncn(-c4ccccc4)c3=N)Oc3ccc4ccccc4c32)c1 (centres undefined),/,56.2µM,/,/,/,/
COc1ccc(C(=O)NCC(c2ccco2)S(=O)(=O)c2cccs2)cc1OC (centres undefined),.,.,.,.,/,/
CCOc1ccc(CNC(=O)C2CCN(S(=O)(=O)N3CCCCC3)CC2)cc1,.,.,.,.,/,/
CCOC(=O)c1c(C)oc2ncnc(Nc3cccc(C(F)(F)F)c3)c12,.,.,.,.,/,/
Cc1cc(C(=O)NC(Cc2ccccc2)C(=O)O)c(C)o1 (centres undefined),70.8µM,.,.,.,/,.
CCOc1cc(/C=C2\COc3ccccc3C2=O)cc(Br)c1OCC(=O)N(C)C,40µM,?,.,?,/,50µM
Cc1cc(=O)[nH]c(N/N=C/C2=C(N3CCOCC3)C(=C\c3ccc(Cl)cc3)/CC2)n1,7.94µM,.,.,.,.,39.8µM
CCOc1ccc(N2CC(NC(=O)c3ccco3)CC2=O)cc1 (centres undefined),.,.,.,.,/,/
SMILES,G9a block,JMJD2A Tudor inh,HP1b binding inh,BAZ2B inh,L3MBTL1 inh,Sfp PPTase inh
O=C(Nc1nnc(-c2ccccc2)s1)c1ccc(Cl)c(S(=O)(=O)N2CCOCC2)c1,.,/,/,.,.,.
CCCn1c(C)nc2c(NCCO)nc(C)nc21,/,/,/,/,/,.
OCCN1CC(O)C(O)C(O)C1CO (centres undefined),.[2.33 µM],/,/,/,/,.
O=C(O)C1=CC(O)[C@@H](O)C(O)C1 (some centres undefined),/,/,/,/,/,.
COc1ccc(C2=C(N3CCN(c4cccc(C)c4)C(C)C3)c3ccccc3C2=O)cc1 (centres undefined),5µM,7.1µM,?,4.5µM,/,/
Cc1ccc(CNC(=O)C2CCN(S(=O)(=O)c3ccc4c(c3)CCCN4C(=O)C3CCC3)CC2)cc1,.,.,.,.,/,/
O=C(N/N=C/c1ccc2c(c1)OCO2)c1cc(-c2ccc(F)cc2)nc2ccccc12,.,.,.,.,.,44.7µM
COc1ccc(CN2CCCN(C)CC2)c(OC)c1C,/,8.91µM,?,?,.,79.4µM
C=CCNC(=O)/C(C#N)=C/c1ccccc1[N+](=O)[O-],?,.,.,.,.,.
COc1cc(/C=N/NC(=O)c2cccc(N3CCCC3=O)c2)ccc1O,.,.,.,.,/,.
NC(=O)c1ccccc1NC(=S)NC(=O)c1ccc(Br)o1,45µM,.,.,.,.,22µM
CCOC(=O)c1c(C)[nH]c(C)c1S(=O)(=O)NCC(=O)Nc1ccc(C)c(N(C)C)c1,.,.,.,.,/,/
CC(=O)NCCNc1ncncc1-c1ccccc1C,.[0.501 µM],/,/,/,/,?
Cc1noc(C)c1CSCC(=O)Nc1nc2c(F)cc(F)cc2s1,?,44.7µM,.,50.1µM,?,/
O=C(COc1ccc(F)cc1)Nc1ccc2nc(SCC(=O)N3CCOCC3)sc2c1,.,.,.,.,/,/
Cc1ccc(-n2nc(C(=O)N3CCCCC3C)c(=O)n(C)c2=O)cc1 (centres undefined),.,.,.,.,/,/
COCCCN1CN(S(=O)(=O)c2cccs2)c2nc3ccccc3nc21,13µM,.,.,.,.,.
CCCCN1CC(c2nc3ccccc3n2CCCCOc2cccc(C)c2C)CC1=O (centres undefined),?,.,.,.,/,/
COc1ccc(-n2ccnc(NCc3ccc(Cl)cc3)c2=O)cc1,.,.,.,.,/,/
Cc1nn(-c2ccccc2)c(N)c1N=Nc1ccc(Cl)cc1,35.5µM,44.7µM,?,39.8µM,?,?
C#CCOCCOCCOCCNc1nc(N2CCOCC2)nc(N2CCN(C(=O)[C@H]([C@@H](C)O)n3cc(CCCCN)nn3)CC2)n1,45µM,.,.,?,.,.
CCC(=O)Nc1ccc(NC(=S)NC(=O)/C=C/c2ccco2)cc1,.[0.501 µM],?,.,.,.[2.29 µM],.
COCC(=O)N1CCC2(CCCN(Cc3ccc(C#N)cc3)C2)CC1,.[12.7 µM],/,/,/,/,.
COc1ccc(Cl)cc1NC(=O)c1nnn(Cc2cccc(C(F)(F)F)c2)c1N,.,.,.,.,/,/

# Bioassay records (PubChem)
